# Results from PubChem BioAssay AID799 (SRMLSC, 2007).
# The campaign covered roughly 140,000 compounds. About 840 (0.6%) were called active.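 How the source made its calls: active means viability gain under doxorubicin at or above a set limit, the compound median plus 3 SD (cut at about 4.7% in these data); inactive means the rest.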 This excerpt belongs to a sample that is enriched for actives.
# Assay: protection of MRP-1-high cells against doxorubicin toxicity – H69AR cells, CellTiter-Glo, MRP-1 activator project, primary screen (AID 799);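 further: MRP-1 overexpressing cells given doxorubicin 25 µM after compound pretreatment; 18-22 h compound pretreatment then 72 h with doxorubicin before readout; 0% = doxorubicin-only wells and 100% = vehicle-treated cells without doxorubicin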
# Conditions: viability rescue, at 10 µM, active compounds read high
row,Compound,viability increase
1,Cc1cccc(C)c1-n1c(C)cc(/C=C2\C(=O)NN(c3ccccc3)C2=O)c1C,7.89% (active)
2,Cn1nnc(NC(=O)CSc2ncn[nH]2)n1,-0.73% (inactive)
3,O=C(Nc1ccn(Cc2ccc(F)cc2)n1)c1ccncc1,1.75% (inactive)
4,N/C(=N\OC(=O)N1c2ccccc2Sc2ccccc21)c1ccc(Br)cc1,-2.4% (inactive)
5,CCCOc1ccc(Cn2ccnc2)cc1[N+](=O)[O-],-1.18% (inactive)
6,O=C(NCc1cccs1)C(=O)NCC1OCCCN1S(=O)(=O)c1ccc(F)cc1 (configuration not stated),-1.49% (inactive)
7,O=C(O)c1cccc(N=NN2CCCCCC2)c1,-1.92% (inactive)
8,O=C(Nc1ccn(Cc2ccccc2F)n1)c1ccc(COc2ccc(Cl)cc2Cl)o1,10.6% (active)
9,Cc1c(Cl)cccc1NC(=S)NCc1ccc2c(c1)OCO2,-4.04% (inactive)
10,Cc1ccc(CSCC(N)C(=O)O)cc1 (configuration not stated),1.44% (inactive)
11,Cc1ccc(C(=O)COC(=O)CCCC(=O)NC2CCCCC2)cc1[N+](=O)[O-],-1.8% (inactive)
12,CCCCOc1ccc(C(=O)N/C(=C/C=C/c2ccccc2)C(=O)N2CCOCC2)cc1,-4.14% (inactive)
13,CC(C)c1nnc(NC(=O)C2CCCN2S(=O)(=O)c2ccc(Cl)cc2)s1 (configuration not stated),-0.99% (inactive)
14,COC(C(=O)NCc1ccccc1C)c1ccccc1 (configuration not stated),-0.37% (inactive)
15,C/C(=N/NC(=O)CSc1ccccn1)c1ccc([N+](=O)[O-])cc1,5.38% (active)
16,N#C/C(C(=O)N1CCOCC1)=C1/SC(Cc2ccc(F)cc2)C(=O)N1c1ccccc1 (configuration not stated),-0.96% (inactive)
17,CCOc1ccc(Br)cc1CSC(=N)N,0.81% (inactive)
18,CCCc1ccc(-c2c(C)sc(NC(=O)c3ccnn3C)c2C#N)cc1,-1.28% (inactive)
19,Cc1ccc(O)c(-c2cc(C(=O)NCc3ccccc3)[nH]n2)c1,-1.43% (inactive)
20,COc1ccc([N+](=O)[O-])cc1NC(=O)CCc1ccccc1,-1.62% (inactive)
21,Cc1cc(C(=O)OCC(=O)Nc2ccc(F)c(F)c2)c(C)o1,7.91% (active)
22,Cc1cc(NC(=O)CCC2COc3ccccc3O2)no1 (configuration not stated),0% (inactive)
23,CNC(=O)NC(=O)C(OC(=O)c1cccc(S(=O)(=O)N2CCCCC2)c1)c1ccccc1 (configuration not stated),-2.3% (inactive)
24,O=C(Nc1ccccc1)c1ccc2c(c1)OCO2,-0.11% (inactive)
25,CCOc1ccc(Nc2nc(Cl)nc(N3CCN(c4ccc(OC)cc4)CC3)n2)cc1,1.19% (inactive)

row,Compound,viability increase
1,Cc1ccc(N2C(=O)C(Cc3ccccc3)NC2=S)cc1 (configuration not stated),-0.7% (inactive)
2,Cc1ccc(CN2C(=O)N/C(=C/c3cc(C)n(-c4ccccn4)c3C)C2=O)cc1,2.22% (inactive)
3,Cc1ccc(C2=N/C(=C\c3ccc(OS(=O)(=O)c4ccc(C)cc4)cc3)C(=O)O2)cc1,-1.26% (inactive)
4,CC(C)CNC(=O)C(=O)Nc1ccc(N(C)C)cc1,0% (inactive)
5,Cc1cccc(C(=O)Nc2ccc(CC(=O)O)cc2)c1,-0.27% (inactive)
6,Cc1ccsc1C(=O)N/N=C/c1ccc([N+](=O)[O-])cc1,0.85% (inactive)
7,Cc1scc(C(=O)NNC(=S)NCC(C)C)c1C,0.83% (inactive)
8,Cc1c(CCO)sc[n+]1CC(=O)OC12CC3CC(CC(C3)C1)C2,-0.72% (inactive)
9,CC(=O)Nc1ccn(Cc2c(F)cccc2Cl)n1,-1.03% (inactive)
10,Cc1ccc(NC(=O)c2cccs2)cc1S(=O)(=O)N(C)C,-1.25% (inactive)
11,O=C(CSCc1ccc(Cl)cc1)N1CCCCC1,0.74% (inactive)
12,O=C1NC(=Nc2ccc(Cl)cc2)SC1Cc1cccc(Cl)c1Cl (configuration not stated),6.35% (active)
13,Cc1ccccc1NC(=O)CSC1=NCCN1,5.48% (active)
14,CC(C)CNC(=O)COC(=O)/C=C/c1ccco1,1.16% (inactive)
15,CC1CCN(C(=O)c2ccc(S(=O)(=O)Cc3cc(F)ccc3F)c([N+](=O)[O-])c2)CC1,-4.87% (inactive)
16,N=C(N)SCc1cccc2ccccc12,8.11% (active)
17,CC(C)(C)C1CCC(OC(=O)CCC(=O)Nc2ccccc2)CC1 (configuration not stated),3.57% (inactive)
18,FC(F)(F)c1cc(-c2ccco2)nc(NCc2ccc(Cl)cc2)n1,-0.53% (inactive)
19,CCn1nc(C)c(NC(=O)/C=C/c2ccc(OC)c(COc3ccc(Br)cc3)c2)c1C,3.69% (inactive)
20,Oc1c(C(c2cccs2)N2CCN(c3ccc(F)cc3)CC2)sc2ncnn12 (configuration not stated),10.6% (active)
21,O=C1CCCC(O)=C1N=Nc1ccc2ncsc2c1,-2.88% (inactive)
22,COc1ccc2nc(Nc3nc4ccc(NC(C)=O)cc4s3)sc2c1,-4.94% (inactive)
23,CCC1(C)Cc2c(sc3nnn(CC(=O)Nc4ccc(Cl)cc4)c(=O)c23)CO1 (configuration not stated),9.27% (active)
24,O=C(COc1ccc2oc3c(c2c1)CCCC3)Nc1ccccn1,5.27% (active)
25,Cc1ccc(N2C(=O)C3C(c4ccccc4)(C2=O)C3(c2ccccc2)c2ccccc2)cc1 (configuration not stated),5.37% (active)

row,Compound,viability increase
1,Cc1ccc2nc(SCc3cn4c(C)cc(C)nc4n3)[nH]c2c1,0% (inactive)
2,O=C(CSCc1ccc(Cl)cc1)N1CCN(Cc2ccc3c(c2)OCO3)CC1,5.45% (active)
3,COc1ccc(/C=C/C(=O)Nc2ccc3c(c2)OCCO3)cc1OC,-2.17% (inactive)
4,Cc1ccn(-c2cccc(-n3ccc(C)n3)n2)n1,1.12% (inactive)
5,CCC1(C)Cc2c(sc3nc(SC)nc(N)c23)CO1 (configuration not stated),-0.12% (inactive)
6,CSCCC(NC(=O)c1cc([N+](=O)[O-])cc([N+](=O)[O-])c1)c1nc2ccccc2[nH]1 (configuration not stated),-3.92% (inactive)
7,Cc1[nH]c2ccccc2c1/C=N\NC(=O)Cn1nnc(-c2ccccc2)n1,3.22% (inactive)
8,COC(=O)c1ccc(C(=O)Nc2cc(Cl)ccc2Cl)cc1NC(=O)c1ccccc1C,-3.01% (inactive)
9,CCC(C(=O)OCC(=O)Nc1c(Cl)cc(Cl)cc1Cl)c1ccccc1 (configuration not stated),0.97% (inactive)
10,COc1ccc(-n2ncc3c(N4CCCc5ccccc54)ncnc32)cc1,10.8% (active)
11,O=c1cc(CN2CCN(c3cccc(Cl)c3)CC2)c2cc3c(cc2o1)CCCC3,6.01% (active)
12,CCN(C(=O)COC(=O)c1c(NC(C)=O)sc(C)c1C)C1CCS(=O)(=O)C1 (configuration not stated),-2.05% (inactive)
13,COc1ccc(Cl)cc1NC(=O)Cn1nc(-c2ccc(C)cc2)n(C)c1=S,-3.24% (inactive)
14,O=C(NCc1ccccc1Cl)C1CCC(CNc2c(N3CCCCC3)c(=O)c2=O)CC1 (configuration not stated),-1.61% (inactive)
15,C=CCNC(=O)c1ccccc1NC(=O)c1ccc(Cl)c(S(=O)(=O)Nc2cccc(C)c2C)c1,5.97% (active)
16,CC(C)(C)NC(=O)COC(=O)c1cc(Br)ccc1Cl,1.61% (inactive)
17,Cc1ccccc1NC(=O)c1ccccc1NS(=O)(=O)c1cccc2cccnc12,-3.17% (inactive)
18,Cc1cc(NS(=O)(=O)c2ccc(NC(=S)NC(=O)c3ccc(F)cc3Cl)cc2)no1,-2% (inactive)
19,COc1cc(C2C(N3C(=O)c4ccccc4C3=O)C(=O)N2c2ccc(C)c(C)c2)cc(OC)c1OC (configuration not stated),-3.6% (inactive)
20,COc1ccc(-n2ncc3c(N4CCc5ccccc54)ncnc32)cc1,-1.22% (inactive)
21,O=C(N/N=C/c1ccc(Br)o1)c1cncc(Br)c1,-1.78% (inactive)
22,COc1ccc(C)cc1NC(=O)CSc1ccc(Cl)cc1,-1.28% (inactive)
23,CCOc1ccc(OCC)c(-c2c(=O)n(OCc3ccc(Cl)cc3)c3ccccc3[n+]2[O-])c1,7.22% (active)
24,COc1ccccc1C(=O)Nc1ccc(OCc2nnc3c4ccccc4c(C)nn23)cc1,0.29% (inactive)
25,C/C(=N\NC(=S)NCc1ccccc1)c1ccc(Cl)cc1,-2.64% (inactive)

row,Compound,viability increase
1,Clc1ccc(COn2c(-c3ccc(Cl)cc3Cl)nc3ncccc32)cc1,-3.46% (inactive)
2,NC1=NC(=O)C(Cc2cccc(Cl)c2Cl)S1 (configuration not stated),-0.15% (inactive)
3,CCOC(=O)c1cnc2ccc(F)cc2c1Nc1ccc2c(c1)OCCO2,-1.56% (inactive)
4,CCOP(=O)(OCC)C(Nc1cccc(C)c1)c1ccc(F)cc1 (configuration not stated),0.43% (inactive)
5,CCc1nnc(NC(=O)C2CCCN2S(=O)(=O)c2ccccc2)s1 (configuration not stated),12.4% (active)
6,Cc1ccc(C)c(NS(=O)(=O)c2ccc(OCC(=O)NCc3cccnc3)cc2)c1,-4.52% (inactive)
7,Cc1cccc(CC(=O)N2CCN=C2SCc2ccc([N+](=O)[O-])cc2)c1,-3.9% (inactive)
8,Cc1ccc(C(=O)Cc2nnc(C)s2)cc1,-2.89% (inactive)
9,Cn1cc(C(=O)NCc2ccccc2F)cn1,-0.72% (inactive)
10,CC(=O)Cc1nsc(NC(=O)c2ccc(COc3ccc(C)cc3)o2)n1,-0.06% (inactive)
11,Cc1ccc(S(=O)(=O)N(Cc2ccc(Cl)cc2)c2ccccc2C(=O)NCc2cccnc2)cc1,-2.38% (inactive)
12,O=C(C1CC1)N1CCN=C1SCc1ccc(Cl)cc1,4.76% (active)
13,CCOc1ccc(/C=N/OCC(=O)NCc2cccs2)cc1,0% (inactive)
14,CCOC(=O)NC(=O)CSc1nnc(SCCC(=O)O)s1,1.73% (inactive)
15,COc1ccc2c(c1)C(SCC(=O)NCc1ccccc1)CC(C)(C)O2 (configuration not stated),-1.61% (inactive)
16,CSCCC1NC2(C(=O)Nc3ccc(Cl)cc32)[C@@H]2C(=O)N(C3CCCC3)C(=O)[C@H]12 (some centres not stated),-3.72% (inactive)
17,COc1ccc(-c2nn(-c3ccccc3)cc2C(=O)Nc2nccs2)cc1OC,-4.27% (inactive)
18,O=C(NCc1ccco1)C1CCCN(S(=O)(=O)c2ccccc2)C1 (configuration not stated),0.35% (inactive)
19,COc1ccc(OC)c(-c2c(=O)n(OCc3ccccc3Br)c3ccccc3[n+]2[O-])c1,-1.16% (inactive)
20,CCc1nnc(NS(=O)(=O)c2ccc(NS(=O)(=O)c3ccccc3)cc2)s1,-0.5% (inactive)
21,Cc1cccc2cc(CN(C(=O)c3cccs3)c3ccccc3)c(=O)[nH]c12,-0.07% (inactive)
22,CC(C)COP(=O)(c1ccc(N(C)C)cc1)C(Nc1ccccc1)c1cccnc1 (configuration not stated),-3.48% (inactive)
